From PubChem BioAssay
Active and inactive are the calls of the source.

Key:
[1] = compound effects on lung adenocarcinoma cell viability – A549, calcein-AM fluorescence, 48 h, basal, profiling panel (AID 1162); settings: higher = more signal
[2] = compound effects on differentiated 3T3-L1 adipocyte viability – cell-based, 3T3-L1 adipocytes, calcein-AM fluorescence, 48 h, basal, profiling panel (AID 1163); settings: 3T3-L1 adipocytes viability, higher = more signal
[3] = compound effects on hepatocellular carcinoma cell viability – HepG2, calcein-AM fluorescence, 48 h, basal, profiling panel (AID 1164); settings: higher = more signal
[4] = compound effects on multiple myeloma cell viability – MM1S, calcein-AM fluorescence, 48 h, basal, profiling panel (AID 1165); settings: higher = more signal;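 note: viability of MM1S multiple myeloma cells under basal unstimulated conditions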
[5] = calcein-AM signal in unstimulated myeloma cells – cell-based, calcein-AM fluorescence, 48 h, PK04 Diversity Set, profiling panel (AID 1166); settings: RPMI8226 myeloma viability, higher = more signal;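 note: cells grown under basal conditions without added stimulus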
[6] = JC-1 mitochondrial signal, unstimulated HepG2 cells – cell-based, JC-1 fluorescence, 24 h, 100 nL compound, profiling panel (AID 1167); settings: HepG2 mitochondrial potential, higher = more signal
[7] = JC-1 mitochondrial signal, unstimulated adipocytes – cell-based, JC-1 fluorescence, 3T3-L1 adipocytes, 24 h, 100 nL compound, profiling panel (AID 1168); settings: JC-1 mitochondrial fluorescence, higher = more signal, called active from +8 up or from −8 down
[8] = JC-1 mitochondrial signal, unstimulated myeloma cells – cell-based, JC-1 fluorescence, RPMI8226, 24 h, 100 nL compound, profiling panel (AID 1169); settings: JC-1 mitochondrial potential fluorescence, higher = more signal
[9] = JC-1 mitochondrial signal, unstimulated MM1S myeloma – cell-based, JC-1 fluorescence, 24 h, 100 nL compound, profiling panel (AID 1170); settings: MM1S mitochondrial potential, higher = more signal
[10] = resazurin metabolic signal in A549 cells – cell-based, resazurin fluorescence, 24 h, PK04 Diversity Set, profiling panel (AID 1171); settings: A549 viability, higher = more signal, called active from +8 up or from −8 down
Note: test concentration not given here.

SMILES	z-score [1]	z-score [2]	z-score [3]	z-score [4]	z-score [5]	z-score [6]	z-score [7]	z-score [8]	z-score [9]	z-score [10]
CN1C(=O)C2C=CC(C(O)C(c3ccccc3)c3ccccc3)N(NC(=O)OC(C)(C)C)C2C1=O (stereo not given)	-1.23	-0.4	-0.698	-2.47	-1.61	-1.46	-0.378 (inactive)	-0.654	0.455	0.383 (inactive)
CC(C)(C)OC(=O)CC[C@]1(C(=O)NCc2ccccc2)N=C(c2ccc(OCCCO)cc2)O[C@H]1c1ccccc1	-1.02	0.587	-0.329	-1.99	-1.14	0.956	-1.1 (inactive)	-0.762	-0.531	0.198 (inactive)
C#C[C@@H]1Oc2ccccc2S(=O)(=O)N2CCC[C@H]12	-0.244	-0.0897	-0.48	0.0671	-1.71	-0.998	0.121 (inactive)	0.51	0.193	-0.884 (inactive)
C[C@H](c1ccccc1)N1C(=O)[C@H]2[C@H]3[C@H](O)[C@H](O)CC(=O)[C@@H]3CC[C@H]2C1=O	-0.311	-0.0863	-0.254	-0.0752	0.299	0.032	-0.239 (inactive)	-0.0521	0.25	-0.164 (inactive)
COCCOC(=O)N1C(=O)[C@@]2(c3ccccc31)[C@H](C(N)=O)[C@H]1C(=O)O[C@H](c3ccccc3)[C@H](c3ccccc3)N1[C@@H]2c1ccccc1OCCO	-0.421	1.59	-1.42	-3.2	-4.53	-0.728	0.633 (inactive)	-1.1	-0.0748	-1.54 (inactive)
CCOC(=O)NN=C1C[C@@H](O)[C@@H](O)[C@@H]2[C@@H]3C(=O)N(C4CCCCC4)C(=O)[C@@H]3CC[C@@H]12	-0.117	-0.091	-0.281	0.0416	-0.771	-0.426	-0.61 (inactive)	-0.0516	0.134	-0.361 (inactive)
CCOC(=O)NN=C1C[C@@H](O)[C@@H](O)[C@@H]2[C@@H]3C(=O)N(C[C@@H]4CCCO4)C(=O)[C@@H]3CC[C@@H]12	0.0693	-0.637	0.473	0.157	0.549	1.06	0.491 (inactive)	0.248	-0.895	-0.175 (inactive)
c1ccc(C2NCCc3c2[nH]c2ccccc32)cc1 (stereo not given)	-0.479	0.381	-0.704	-0.402	-0.742	-2.18	-0.424 (inactive)	0.0801	0.299	0.272 (inactive)
CO[C@H]1COC(=O)[C@@H]2CCCN2C(=O)CC=C[C@@H](C)[C@H](OC)COC(=O)CC=C[C@@H]1C	0.346	1.04	1.01	0.292	0.84	1.23	0.252 (inactive)	-1.13	1.16	0.287 (inactive)
COC(=O)[C@@H]1N=C(c2ccc(OCCCO)cc2)O[C@@H]1c1ccccc1N=[N+]=[N-]	0.377	0.557	0.134	-1.58	-1.56	-0.682	0.761 (inactive)	-0.287	-0.218	0.4 (inactive)
C#CCCCON=C1C[C@@H](O)[C@@H](O)[C@@H]2[C@@H]3C(=O)N(CCC(=O)OCC)C(=O)[C@@H]3CC[C@@H]12	-0.284	-0.533	-0.675	0.17	-0.608	-1.18	-1.66 (inactive)	0.213	-0.123	-0.0981 (inactive)
Cc1cc2c(c(=O)o1)[C@H](O)[C@H]1O[C@H]1C2=O	-0.728	0.287	-1.03	-3.45	-2.96	-1.31	-0.883 (inactive)	0.433	-1.12	-0.506 (inactive)
CCN(CC)c1ccc(N2CC=CC34O[C@@H]5/C=C\CCC(C)OC(=O)C5[C@H]3C(=O)N(CCCO)[C@@H]4C2=O)cc1 (stereo not given in full)	0.28	0.782	0.109	1.09	0.264	-0.356	0.0214 (inactive)	-0.245	1.18	-0.38 (inactive)
CN1C(=O)C2C=CC(C(O)c3ccc(I)cc3)N(NC(=O)OC(C)(C)C)C2C1=O (stereo not given)	-0.872	-0.692	-1.28	-0.0342	-0.297	-1.56	-0.474 (inactive)	-0.698	0.804	-0.312 (inactive)
CC=CC1=C(CO)[C@H](O)[C@H]2O[C@H]2[C@H]1O	-0.286	0.292	-0.408	0.0314	-0.054	-0.722	0.382 (inactive)	0.635	0.677	-0.482 (inactive)
